High-throughput results: PubChem, National Center for Advancing Translational Sciences (NCATS)
Compounds with a hit are over-represented: about 2.3% of the library has one in this group of screens.
GLP1R inv ag – acts as inverse agonist at human GLP-1 receptor; 410,000 compounds, 1.6% hits; Potency, µM (titrated, usually from 38.3 µM), for the others: at the highest dose activity change, negative = inhibition, usual class: inhibitors; P43220; HEK293 GLP-1R CRE-luciferase, luminescence, 24 h; GLP-1R form is constitutively active; further: on the % scale 0 is the no-effect control and ±100 the full control effect; nearly all actives have a fitted effect of over 55% in size
Target sequence (P43220 whole entry, looked up): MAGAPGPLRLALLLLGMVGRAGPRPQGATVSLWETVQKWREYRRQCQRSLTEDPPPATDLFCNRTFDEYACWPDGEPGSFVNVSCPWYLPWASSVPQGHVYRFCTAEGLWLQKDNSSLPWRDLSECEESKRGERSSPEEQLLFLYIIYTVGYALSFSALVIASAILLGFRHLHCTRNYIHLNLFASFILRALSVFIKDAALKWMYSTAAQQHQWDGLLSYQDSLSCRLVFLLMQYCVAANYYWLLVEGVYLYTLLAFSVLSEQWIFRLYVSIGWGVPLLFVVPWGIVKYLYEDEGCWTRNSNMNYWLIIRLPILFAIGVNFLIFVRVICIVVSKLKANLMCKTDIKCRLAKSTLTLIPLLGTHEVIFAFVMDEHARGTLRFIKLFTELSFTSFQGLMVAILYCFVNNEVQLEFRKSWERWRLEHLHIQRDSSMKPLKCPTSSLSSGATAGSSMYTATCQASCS
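HEK293 cells stably co-expressing constitutively active GLP-1R and a cAMP-responsive luciferase reporter were seeded in DMEM with 10% Nu serum, given compounds after 12 h, and incubated 24 h at 37 deg C. Luminescence was then read.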
Glioma ERSR ind – inducers of ER stress response in human glioma cells. Potency, µM, without a hit: at the highest dose activation, usual class: activators. U87-MG GRP78 promoter luciferase reporter, 16 h. AID 602332. 420,000 compounds, 0.02% hits; further: series mostly up to about 76 µM; % of control where 0% means no effect; nearly all actives have a fitted effect of over 35% in size
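ERSR induction read as luciferase luminescence (Bright-Glo, 10 min at room temperature) in stably transfected human U87-MG glioma cells exposed to compounds for 16 h, using GRP78 as sensor.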
GLP1R ag – agonists of human GLP-1 receptor. P43220. HEK293 GLP-1R CRE-luciferase, luminescence, 4-6 h; cells express a hypersensitive GLP-1R form. Potency, µM (series often up to 45.6 µM), without a hit: at the highest dose activation, usual class: activators. 380,000 compounds, 0.007% hits; further: % of control where 0% means no effect
ALOX12 inh – blocks human arachidonate 12S-lipoxygenase; Potency, µM (doses to about 108 µM), for the others: at the highest dose activity change, negative = inhibition, most hits filed as inhibitors; P18054; 580,000 compounds, 1.1% hits; purified 12hLO, xylenol orange hydroperoxide absorbance; further: on the % scale 0 is the no-effect control and ±100 the full control effect
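Hydroperoxide product was detected by ferrous iron/xylenol orange as the 573 to 405 nm absorbance ratio. Arachidonic acid at 40 uM (final) was turned over for 30 min at room temperature by 150 nM human 12hLO, pH 7.0 Hepes buffer, after 15 min compound preincubation.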
PTHR1 ag – activates the human parathyroid hormone receptor PTHR1; Q03431; HEK293 GP2 PTHR1 cells, GloSensor cAMP luminescence, 1 h; Potency, µM (top dose mostly 115 µM), for inactives: at the top dose activation, most hits filed as activators; 410,000 compounds, 0.075% hits; further: nearly all actives have a fitted effect of over 55% in size
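HEK-293-derived GP2 cells expressing PTHR1 and a GloSensor cAMP reporter, 3,000/well, plated overnight, given luciferin plus IBMX (each 0.5 mM as added) for 1 h at 37 °C, then compound for 1 h at 37 °C. Luminescence was read after 15 min at room temperature.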
GLS inh – glutaminase GLS (human) inhibition | AID 624170 | Potency, µM (titrated, usually from 45.5 µM), for the others: at the highest dose activity change, negative = inhibition, actives largely listed as inhibitors | 410,000 compounds, 0.21% hits | GLS enzymatic activity, qHTS titration | O94925; further: on the % scale 0 is the no-effect control and ±100 the full control effect
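hKGA in 45 mM KH2PO4 pH 8.2, 0.02% Tween-20 with pin-transferred compounds; 1 mM L-glutamine (stock) plus glutamate oxidase/HRP/Amplex Red coupling added. Fluorescence read initially and after 30 min at RT.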
An asterisk follows results filed as active; i = inactive; ? = inconclusive; · = no result given; ! = a repeat was not active; [ ] = another dose, or the depositor's remark. The call rests on the fitted dose curve; in most records, active means well fitted curve in the direction sought with a large enough effect; inconclusive means small, poorly fitted or top-dose-only effect, or another doubt; inactive means no such curve, though single readings can be large; an effect the other way counts as inactive or inconclusive. Potency means the concentration at half of the fitted maximal effect.

SMILES | GLP1R inv ag | Glioma ERSR ind | GLP1R ag | ALOX12 inh | PTHR1 ag | GLS inh
CCCc1nnc(C[C@@H]2C[C@@H](C(C)C)[C@H](CNc3cccnc3)C=C2C)o1 | · | · | · | 112%[176 µM] | · | ·
Nc1ccc(O)cc1 | · | -10% | -5% | ? | · | 13µM*
CN(C)c1ccc(NC(=O)CN2CCN(c3ccc([N+](=O)[O-])c4cnccc34)CC2)cc1 | · | · | · | -17% | · | ·
Cc1ccc(S(=O)(=O)N2CCC3(CC2)SCC(=O)N3Cc2ccco2)cc1 | · | · | · | 14µM* | · | ·
COc1ccc(-c2nc(CN3CCC(C(=O)NCCCN4CCN(c5ccccc5F)CC4)CC3)c(C)o2)cc1OC | 10µM* | -7% | · | -10% | 0% | -26%
Cc1csc(Nc2cccc3ccccc23)n1 | ? | 7% | 23% | -20% | -43% | 0%
CC(=O)c1cccc(NC(=O)c2cc(C3CC3)nc3ccccc23)c1 | · | · | · | 18% | · | ·
CC(C)(C)N(Cc1ccccc1)C(=O)CCc1ccccc1 | 22µM* | -2% | 5% | -11% | -33% | 0%
C=CC#CC1(O)CC(C)[N+](C)(C)CC1C (configuration not stated) | -9% | -5% | 1% | 35µM* | ? | 9%
NC(=S)Nc1ncc(C(F)(F)F)cc1Cl | 8% | -2% | 16% | 40µM* | -7% | -8%
Cc1ccccc1C(=O)N1CCC(N2CCCCCC2=O)CC1 | · | · | · | 89µM* | · | ·
Cc1[nH]n2c(=O)cc(C(C)(C)C)nc2c1-c1ccccc1 | 3.5µM* | -1% | -12% | -1% | -10% | 4%
COc1ccc(C(=O)Nc2ccc(-c3noc([C@@H]4CCCN4CCCc4ccccc4)n3)cn2)cc1 | · | · | · | 49% | · | ·
Cc1ccccc1C1C=C(c2ccccc2)OC(c2ccccc2)=C1C=O (configuration not stated) | · | · | · | 5.6µM* | · | ·
O=C(NCCc1ccccc1)c1ccc2c(c1)nc1n2CCOC1 | 8.9µM* | -11% | · | -25% | -89% | 9%
Cc1cc2nc(C)n(CCOc3ccccc3)c2cc1C | · | · | · | 47% | · | ·
CC(C)(C)c1ccc2cc(C(=O)N3CCCCC3)[nH]c2c1 | · | · | · | 0% | · | ·
CCOC(=O)N1CCC(NC(=O)C(C)n2nc(C)c3sc4ccccc4c3c2=O)CC1 (configuration not stated) | · | · | · | -2% | · | ·
CCCNC(=O)c1c(CSc2ccc(Cl)cc2)noc1C(=O)NCc1ccccc1 | 5µM* | -6% | 2% | -24% | -23% | 0%
O=C(Cn1nnc(-c2cc(C(F)(F)F)cc(C(F)(F)F)c2)n1)NNC(=S)Nc1ccc(Cl)cc1 | ? | -2% | -4% | 18µM* | -93% | 13%
Cc1ccccc1-c1nc(C#N)c(NCCc2ccccc2)o1 | · | · | · | -19% | · | ·
CCN1CCN(c2ncc3c(n2)CCN(Cc2ccc(C)s2)C3)CC1 | ? | -3% | · | -5% | i | 7%
O=C(O)c1ccc(/C=N/NC(=O)C2CC2(c2ccccc2)c2ccccc2)cc1 (configuration not stated) | · | · | · | 2% | · | ·
O=C(CN1CCCCC1c1nc2ccccc2s1)NC(=O)Nc1ccc2c(c1)OCO2 (configuration not stated) | · | · | · | -5% | · | ·
CCNC(=O)C1(C)CCCN(Cc2ccc(Oc3ccccc3)cc2)C1 (configuration not stated) | 10µM* | -3% | 1% | -16% | -14% | 0%
SMILES | GLP1R inv ag | Glioma ERSR ind | GLP1R ag | ALOX12 inh | PTHR1 ag | GLS inh
O=C(Cc1ccc(Cl)cc1)Nc1cccc(S(=O)(=O)N2CCCCC2)c1 | ? | -4% | 12% | -6% | ? | -9%
Cc1nn2c(c1-c1ccccc1-c1ccccc1)N(Cc1ccc(C(=O)O)s1)CCC2 | · | · | · | -1%[176 µM] | · | ·
CC(=O)c1cccc(CN2CCC(C(=O)Nc3cccc(-c4ccn[nH]4)c3)CC2)c1 | ? | -3% | -36% | 0% | -24% | 7%
COc1ccc(OCCOC(=O)Cn2cnc3c2c(=O)n(C)c(=O)n3C)cc1 | · | · | · | 21% | · | ·
O=C1CC(Nc2ccc(N3CCOCC3)cc2)C(=O)N1c1ccccc1F (configuration not stated) | -12% | -3% | 2% | 16µM* | -17% | 5%
Cc1ccc(Nc2cc(C(=O)NCc3cccs3)c3ccccc3n2)c(C)c1 | 2µM* | -1% | · | ? | -16% | 10%
COc1cc(C(C)NS(C)(=O)=O)ccc1OCCC(C)C (configuration not stated) | · | · | · | -2% | · | ·
COC(=O)C1C(=O)C2=C(CC1C)NC(C)=C(C(=O)OC(C)C)C2c1ccc(C)o1 (configuration not stated) | -5% | 0% | -13% | 22% | i | 4%
CCS(=O)(=O)c1ccc(C=NNc2nc3ccccc3o2)cc1 | -12% | -5% | -2% | -5% | -32% | 4%
O=C(CNCc1cccc(Cl)c1)N1CCc2ccccc2C1 | -29% | -4% | 0% | ? | -4% | -1%
COc1ccc(CCNc2nc(-c3ccccc3OC)cc(C(F)(F)F)n2)cc1OC | 3.5µM* | -3% | 3% | 7% | -25% | 1%
Cc1cc2nc(C(=O)Nc3ccc(Br)cc3)c(N3CCOCC3)nc2cc1C | · | · | · | -1% | · | ·
COc1ccc(NC(=O)c2ccccc2SCc2ccc(C#N)cc2)cc1OC | · | · | · | 35µM* | · | ·
CCOCc1cnc(C)nc1NCC(=O)c1c(C)n(C)c2ccc(OC)cc12 | 0% | -5% | 0% | ? | i | 1%
CCn1c(-c2cccc(Cl)c2)n[nH]c1=S | 1% | -5% | -23% | 28µM* | -1%[57.5 µM] | -6%
CC(C)c1ccc(C(=O)CN2C(=O)NC3(CCc4ccccc43)C2=O)cc1 (configuration not stated) | 2.5µM* | -2% | -1% | -11% | -41% | -16%
Cc1ccc(Cl)cc1N1CCN(C(=O)c2cnn(C)c2C2CCN(C(=O)OC(C)(C)C)CC2)CC1 | 10µM* | -9% | · | 0% | -24% | 0%
c1ccc(C2=NNC(c3ccco3)=Nc3ccccc32)cc1 | ? | -1% | 0% | 13% | -21% | 10%
NC(=S)N/N=C\c1ccccc1OCc1ccccc1 | 5.6µM* | -1% | -2% | ? | i | 12%
Cc1cccc(NC(=S)NC(C)CCc2ccccc2)c1 (configuration not stated) | ? | -6% | 11% | 40µM* | i | -7%
O=C(Cn1sc2ccccc2c1=O)Nc1ccc(Cl)cc1 | -24% | -7% | 1% | -106% | i | 7.1µM*
Cc1ccc(S(=O)(=O)N(C)c2ccc(C(=O)NCC(c3ccco3)N(C)C)cc2)cc1 (configuration not stated) | 7.1µM* | -6% | -3% | 345% | -3% | 0%
